Data as given in PubChem BioAssay AID1780 (National Center for Advancing Translational Sciences (NCATS), 2009).
Values without a mark were called inactive. Active and inactive are the calls of the source. Calls come from the whole dose curve; as a rule, active = well fitted curve in the direction sought with a large enough effect; inactive = no such curve, though single readings can be large or run the other way.

Biological target: Pyruvate kinase PKM (Homo sapiens) (UniProt P14618)
Assay: Confirmation Concentration-Response Assay for Activators of Human Muscle isoform 1 Pyruvate Kinase
Settings: purified hPK-M1, Kinase-Glo ATP luminescence, 1 h; series mostly up to 57.5 µM; activity change, positive = activation: at the top concentration
Excerpt: Confirmatory assay NIH Chemical Genomics Center [NCGC] Matthew G. Vander Heiden, M.D., Ph.D. [Harvard Medical School, 77 Avenue Louis Pasteur, Boston, MA 02115] NCGC Assay Overview: Human pyruvate kinase […] (hPK-M1) enzyme was supplied as a highly purified (>95% pure) preparation from Harvard Medical School and assayed for its ability to generate ATP from ADP using phosphoenolpyruvate (PEP) as a substrate. ATP generation was detected in a coupled reaction by luciferase-mediated luminescence, an ATP-dependent process. Pyruvate kinase substrates, PEP and ADP, were present in the assay at Km and approximately 10-fold below Km respectively. The enzyme was assayed at an intermediate level of activity to screen for both inhibitors and activators.
NCGC Assay Protocol Summary for M1-isoform: Three uL of substrate mix (at r.t.) in assay buffer (50 mM Imidazole pH7.2, 50 mM KCl, 7 mM MgCl2, 0.01% Tween 20, 0.05% BSA) was dispensed into white solid bottom 1,536 well microtiter plates so that the final concentrations of substrates in the assay were 0.1 mM ADP and 0.5 mM PEP. 23 nL of compound were delivered by a pin tool and 1 uL of enzyme mix (final concentration of 1 nM) in assay buffer (4 degree Celsius) was added. Plates were incubated at room temperature for 1 hour. Two uL of detection mix (Kinase-Glo, Promega; at 4 degree Celsius protected from light) was added and luminescence read by a ViewLux (Perkin Elmer) at 1 second exposure/plate. Data were normalized to the uninhibited (row 31). Additionally, a no enzyme and 5-fold enzyme control was dispensed in row 32, split equally between the two conditions.

Chain of Pyruvate kinase PKM (Homo sapiens) (P14618 whole entry, looked up, canonical isoform): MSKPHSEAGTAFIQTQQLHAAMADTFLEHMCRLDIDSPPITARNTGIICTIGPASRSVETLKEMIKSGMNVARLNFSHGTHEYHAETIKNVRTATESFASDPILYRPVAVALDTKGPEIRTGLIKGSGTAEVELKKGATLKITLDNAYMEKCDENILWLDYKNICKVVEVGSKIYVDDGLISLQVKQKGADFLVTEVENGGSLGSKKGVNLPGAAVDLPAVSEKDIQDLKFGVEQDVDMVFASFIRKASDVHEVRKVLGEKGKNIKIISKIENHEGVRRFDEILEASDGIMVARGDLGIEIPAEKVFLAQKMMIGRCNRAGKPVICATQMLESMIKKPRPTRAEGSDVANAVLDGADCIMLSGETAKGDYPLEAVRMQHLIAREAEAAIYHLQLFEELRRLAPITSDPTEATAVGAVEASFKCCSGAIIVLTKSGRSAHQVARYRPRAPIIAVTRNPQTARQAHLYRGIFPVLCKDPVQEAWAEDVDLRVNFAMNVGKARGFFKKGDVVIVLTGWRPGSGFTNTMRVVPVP

Structure (SMILES) | outcome | activity change, positive = activation
CC1(C)CCc2cc(S(=O)(=O)N3CCN(S(=O)(=O)c4c(F)cccc4F)CC3)ccc2O1 | inactive | –
O=S(=O)(NCCCCNS(=O)(=O)c1c(F)cccc1F)c1ccc2c(c1)OCCO2 | – | -5.47%
COc1ccc(S(=O)(=O)N2CCN(S(=O)(=O)c3ccc(OC)cc3)CC2)cc1 | inactive | –
COc1ccc(S(=O)(=O)N2CCN(S(=O)(=O)c3ccc4c(c3)OCCO4)CC2)cc1 | inactive | –
CCn1c2cc(C)sc2c2cnn(Cc3ccccc3F)c(=O)c21 | – | 2.24%
COc1ccc(S(=O)(=O)N2CCN(S(=O)(=O)c3c(F)cccc3F)CC2)cc1 | inactive | –
O=S(=O)(c1cccc(F)c1)N1CCN(S(=O)(=O)c2ccc3c(c2)OCCO3)CC1 | – | 7.95%
CCCCCn1ncc2c3sc(C)cc3n(C)c2c1=O | – | 2.69%
Cn1c2cc(B(O)O)sc2c2cnn(Cc3ccccc3F)c(=O)c21 | – | -1.07%
O=S(=O)(c1ccc2c(c1)OCCO2)N1CCN(S(=O)(=O)c2ccc(F)cc2F)CC1 | – | 10.3%
C[C@H]1CN(S(=O)(=O)c2ccc3c(c2)OCCO3)CCN1S(=O)(=O)c1c(F)cccc1F | – | 6.41%
O=S(=O)(NCC1CN(S(=O)(=O)c2ccc3c(c2)OCCO3)C1)c1c(F)cccc1F | – | -4.92%
Cc1cc2c(s1)c1cnn(Cc3ccc(S(C)(=O)=O)cc3)c(=O)c1n2C | – | -3.73%
O=S(=O)(c1ccc2c(c1)OCCO2)N1CCN(S(=O)(=O)c2cc(F)c(F)cc2F)CC1 | – | 5.08%
Cc1cc2c(s1)c1cnn(Cc3ccc(F)cc3)c(=O)c1n2C | – | -0.493%
Cn1c2ccsc2c2cnn(Cc3ccccc3F)c(=O)c21 | – | -0.235%
O=S(=O)(NCCNS(=O)(=O)c1c(F)cccc1F)c1ccc2c(c1)OCCO2 | – | -6.07%
CC(=O)Nc1cc2c(s1)c1cnn(Cc3ccccc3F)c(=O)c1n2C | – | 0.505%
C[C@H]1CN(S(=O)(=O)c2c(F)cccc2F)CCN1S(=O)(=O)c1ccc2c(c1)OCCO2 | – | 7.55%
O=C1CN(S(=O)(=O)c2c(F)cccc2F)CCN1S(=O)(=O)c1ccc2c(c1)OCCO2 | – | 5.79%

Structure (SMILES) | outcome | activity change, positive = activation
O=S(=O)(c1c(F)cccc1F)C1CCN(S(=O)(=O)c2ccc3c(c2)OCCO3)CC1 | – | 10%
Cc1cc2c(s1)c1cnn(Cc3cccc(Cn4ncc5c6sc(C)cc6n(C)c5c4=O)c3F)c(=O)c1n2C | – | 1.08%
Cc1cc2c(s1)c1cnn(Cc3ccccc3)c(=O)c1n2C | – | 7.2%
O=S(=O)(c1ccc2c(c1)OCCO2)N1CCN(S(=O)(=O)c2ccccn2)CC1 | – | 13.3%
O=S(=O)(c1ccc2c(c1)OCCCO2)N1CCN(S(=O)(=O)c2c(F)cccc2F)CC1 | – | 5.12%
O=S(=O)(c1ccc2c(c1)OCCO2)N1CCN(S(=O)(=O)c2ccc3c(c2)OCCO3)CC1 | inactive | –
Cc1cc2c(s1)c1cnn(Cc3c(F)cccc3F)c(=O)c1n2C | – | 4.85%
Cc1cc2c(s1)c1cnn(Cc3cc(C(F)(F)F)cc(Cl)c3F)c(=O)c1n2C | – | -0.316%
Cc1cc2c(s1)c1cnn(Cc3cccc(Cl)c3)c(=O)c1n2C | – | 13.6%
Cc1ccc(Cn2ncc3c4sc(C)cc4n(C)c3c2=O)cc1 | – | -1.9%
Cn1c2cc(S(C)=O)sc2c2cnn(Cc3ccccc3F)c(=O)c21 (stereo not given) | – | -0.143%
O=S(=O)(NC1CCN(S(=O)(=O)c2c(F)cccc2F)C1)c1ccc2c(c1)OCCO2 (stereo not given) | – | -3.63%
O=S(=O)(c1ccc2c(c1)OCCO2)N1CCN(S(=O)(=O)c2c(F)cccc2F)CC1 | – | 7.6%
O=C(c1c(F)cccc1F)N1CCN(S(=O)(=O)c2ccc3c(c2)OCCO3)CC1 | – | 11.3%
O=S(=O)(c1ccc2c(c1)OCCO2)N1CCCN(S(=O)(=O)c2c(F)cccc2F)CC1 | – | 15.7%
Cc1cc2c(s1)c1cnn(Cc3c(F)cccc3Cl)c(=O)c1n2C | – | 9.06%
Cc1cc2c(s1)c1cnn(Cc3ccc(-c4ccccc4)cc3)c(=O)c1n2C | – | 1.85%
Cc1cc2c(s1)c1cnn(Cc3cccc(F)c3F)c(=O)c1n2C | – | -2.21%
C[C@@H]1CN(S(=O)(=O)c2c(F)cccc2F)CCN1S(=O)(=O)c1ccc2c(c1)OCCO2 | – | 10.3%
O=S(=O)(c1ccc2c(c1)OCCO2)N1CCN(S(=O)(=O)c2cccc[n+]2[O-])CC1 | – | 1.97%
